Results from the supplement of paper PMC10849652.
About 7,900 targets were measured; listed, in parts, are those with a hit and a random draw of the rest. About 0.6% of all pairs of compound and target were hits. A number with no mark means an inactive call.

Key:
Assay in all cases: log2 fold change, soluble protein after heating vs DMSO (PISA); higher = thermal stabilisation; K562 cells, 10 uM, 30 min; active = over 0.2 and 3.5 SD of the protein, either way, in both replicates (recomputed)
IRAK-1-4 Inhibitor I = compound: C1COCCN1CCN2C3=CC=CC=C3N=C2NC(=O)C4=CC(=CC=C4)[N+](=O)[O-] [IRAK-1-4 Inhibitor I]
How it was run: (§1)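 Soluble protein was defined as the supernatant after 21,000xg for 90 min. It came from K562 cells at 2×10^6 cells/mL given 10 μM compound for 30 min, heated in aliquots for 3 min across 48°C-58°C, pooled, and extracted in PBS with 0.5% NP-40 at 4°C, and was quantified by TMTpro 16plex LC-MS/MS with equalised channel sums. Thermal stability against control samples, from duplicates, is reported as log2 fold change.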

ibrutinib = compound: C=CC(=O)N1CCC[C@@H](n2nc(-c3ccc(Oc4ccccc4)cc3)c3c(N)ncnc32)C1 [ibrutinib]
How it was run: as §1

[1] = compound: CC(=O)c1cnc2ccc(-c3cc(Cl)c(O)c(Cl)c3)nc2c1N[C@H]1CC[C@H](CN(C)C)CC1
How it was run: as §1

ralimetinib = compound: CC(C)(C)Cn1c(N)nc2ccc(-c3[nH]c(C(C)(C)C)nc3-c3ccc(F)cc3)nc21 [ralimetinib]
How it was run: as §1

[2] = compound: CC(C)(O)CC(=O)NCCn1ccc2ncnc(Nc3ccc(Oc4cccc(C(F)(F)F)c4)c(Cl)c3)c21
How it was run: as §1

[3] = compound: CC(C)C1=C2N=C(C=C(N2N=C1)NCC3=CC=CC=C3)NCCCCCCN
How it was run: as §1

[4] = compound: CC(C)C[C@@H](C=O)NC(=O)[C@H](CC(C)C)NC(=O)[C@H](CC(C)C)NC(=O)OCc1ccccc1
How it was run: as §1

pinometostat = compound: CC(C)N(C[C@H]1O[C@@H](n2cnc3c(N)ncnc32)[C@H](O)[C@@H]1O)[C@H]1C[C@@H](CCc2nc3cc(C(C)(C)C)ccc3[nH]2)C1 [pinometostat]
How it was run: as §1

[5] = compound: CC1=C(C(CC(=O)N1)C2=CC=C(C=C2)C(F)(F)F)C(=O)NC3=C(C=C4C(=C3)C=NN4)F
How it was run: as §1

[6] = compound: CC1=C(C2=C(C=C1)C(=O)C3=CC=CC=C3N2CCCN)C
How it was run: as §1

Sequence of UniProt Q9UHX1 (Q9UHX1 whole entry, looked up): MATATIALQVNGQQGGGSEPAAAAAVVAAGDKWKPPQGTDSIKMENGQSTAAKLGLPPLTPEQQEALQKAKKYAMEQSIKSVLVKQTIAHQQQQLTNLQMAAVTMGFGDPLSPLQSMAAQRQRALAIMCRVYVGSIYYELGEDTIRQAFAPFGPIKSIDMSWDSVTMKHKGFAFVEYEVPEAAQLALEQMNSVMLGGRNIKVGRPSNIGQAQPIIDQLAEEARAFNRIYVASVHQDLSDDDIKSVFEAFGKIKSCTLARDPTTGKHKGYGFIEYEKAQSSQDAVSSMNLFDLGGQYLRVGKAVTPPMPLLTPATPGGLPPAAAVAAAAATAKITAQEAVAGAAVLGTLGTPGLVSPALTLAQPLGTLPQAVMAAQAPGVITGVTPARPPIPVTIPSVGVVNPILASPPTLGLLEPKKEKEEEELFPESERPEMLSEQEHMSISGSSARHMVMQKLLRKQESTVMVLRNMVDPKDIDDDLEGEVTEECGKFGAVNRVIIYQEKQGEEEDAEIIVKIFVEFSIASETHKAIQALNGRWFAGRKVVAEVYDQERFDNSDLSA
Sequence of UniProt P62191 (P62191 whole entry, looked up): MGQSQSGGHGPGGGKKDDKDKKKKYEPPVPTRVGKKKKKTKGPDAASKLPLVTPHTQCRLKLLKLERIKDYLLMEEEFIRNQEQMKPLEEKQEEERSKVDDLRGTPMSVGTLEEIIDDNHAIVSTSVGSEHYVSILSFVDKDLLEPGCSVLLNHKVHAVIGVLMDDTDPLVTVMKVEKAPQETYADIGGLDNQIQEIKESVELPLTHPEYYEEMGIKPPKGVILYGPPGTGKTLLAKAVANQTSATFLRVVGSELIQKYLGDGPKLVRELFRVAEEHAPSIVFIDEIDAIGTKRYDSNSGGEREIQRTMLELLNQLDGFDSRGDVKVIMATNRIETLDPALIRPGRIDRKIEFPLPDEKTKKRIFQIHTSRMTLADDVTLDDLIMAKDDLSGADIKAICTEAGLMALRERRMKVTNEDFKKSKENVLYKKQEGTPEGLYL
Sequence of UniProt Q00577 (Q00577 whole entry, looked up): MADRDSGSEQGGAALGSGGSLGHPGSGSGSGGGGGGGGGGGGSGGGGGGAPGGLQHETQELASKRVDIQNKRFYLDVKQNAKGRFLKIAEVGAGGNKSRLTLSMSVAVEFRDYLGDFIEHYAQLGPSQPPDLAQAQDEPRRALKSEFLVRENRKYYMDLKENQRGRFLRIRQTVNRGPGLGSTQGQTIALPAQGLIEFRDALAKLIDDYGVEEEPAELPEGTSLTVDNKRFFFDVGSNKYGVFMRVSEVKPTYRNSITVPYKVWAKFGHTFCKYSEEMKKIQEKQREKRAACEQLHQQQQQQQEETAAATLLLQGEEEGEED
Sequence of UniProt O95453 (O95453 whole entry, looked up): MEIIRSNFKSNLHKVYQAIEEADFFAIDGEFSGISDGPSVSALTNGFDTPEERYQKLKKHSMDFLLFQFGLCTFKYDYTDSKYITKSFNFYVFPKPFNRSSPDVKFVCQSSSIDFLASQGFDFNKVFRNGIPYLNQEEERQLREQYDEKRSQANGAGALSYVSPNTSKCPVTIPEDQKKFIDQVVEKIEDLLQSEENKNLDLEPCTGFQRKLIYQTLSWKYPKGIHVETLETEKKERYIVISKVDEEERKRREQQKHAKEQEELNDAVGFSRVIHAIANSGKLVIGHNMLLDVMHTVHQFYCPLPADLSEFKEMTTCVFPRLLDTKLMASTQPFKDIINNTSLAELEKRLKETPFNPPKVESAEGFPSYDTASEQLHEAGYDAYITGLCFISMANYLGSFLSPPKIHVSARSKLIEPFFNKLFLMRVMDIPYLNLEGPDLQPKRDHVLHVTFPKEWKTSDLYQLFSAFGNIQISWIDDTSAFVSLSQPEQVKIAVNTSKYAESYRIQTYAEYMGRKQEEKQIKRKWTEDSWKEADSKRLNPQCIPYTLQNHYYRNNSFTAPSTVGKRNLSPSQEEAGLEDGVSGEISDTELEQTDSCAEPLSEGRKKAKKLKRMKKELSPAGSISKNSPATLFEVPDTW
Sequence of UniProt P13861 (P13861 whole entry, looked up): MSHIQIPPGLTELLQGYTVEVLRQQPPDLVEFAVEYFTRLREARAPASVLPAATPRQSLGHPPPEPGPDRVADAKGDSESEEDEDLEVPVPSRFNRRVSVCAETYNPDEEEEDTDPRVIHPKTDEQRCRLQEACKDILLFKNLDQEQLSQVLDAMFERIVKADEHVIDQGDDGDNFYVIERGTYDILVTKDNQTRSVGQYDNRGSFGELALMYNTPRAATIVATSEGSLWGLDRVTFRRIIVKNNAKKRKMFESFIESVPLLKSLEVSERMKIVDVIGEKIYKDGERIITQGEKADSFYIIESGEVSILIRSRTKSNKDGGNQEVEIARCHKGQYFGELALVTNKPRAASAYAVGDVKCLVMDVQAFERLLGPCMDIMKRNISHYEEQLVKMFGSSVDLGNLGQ
Sequence of UniProt Q96HA1 (Q96HA1 whole entry, looked up): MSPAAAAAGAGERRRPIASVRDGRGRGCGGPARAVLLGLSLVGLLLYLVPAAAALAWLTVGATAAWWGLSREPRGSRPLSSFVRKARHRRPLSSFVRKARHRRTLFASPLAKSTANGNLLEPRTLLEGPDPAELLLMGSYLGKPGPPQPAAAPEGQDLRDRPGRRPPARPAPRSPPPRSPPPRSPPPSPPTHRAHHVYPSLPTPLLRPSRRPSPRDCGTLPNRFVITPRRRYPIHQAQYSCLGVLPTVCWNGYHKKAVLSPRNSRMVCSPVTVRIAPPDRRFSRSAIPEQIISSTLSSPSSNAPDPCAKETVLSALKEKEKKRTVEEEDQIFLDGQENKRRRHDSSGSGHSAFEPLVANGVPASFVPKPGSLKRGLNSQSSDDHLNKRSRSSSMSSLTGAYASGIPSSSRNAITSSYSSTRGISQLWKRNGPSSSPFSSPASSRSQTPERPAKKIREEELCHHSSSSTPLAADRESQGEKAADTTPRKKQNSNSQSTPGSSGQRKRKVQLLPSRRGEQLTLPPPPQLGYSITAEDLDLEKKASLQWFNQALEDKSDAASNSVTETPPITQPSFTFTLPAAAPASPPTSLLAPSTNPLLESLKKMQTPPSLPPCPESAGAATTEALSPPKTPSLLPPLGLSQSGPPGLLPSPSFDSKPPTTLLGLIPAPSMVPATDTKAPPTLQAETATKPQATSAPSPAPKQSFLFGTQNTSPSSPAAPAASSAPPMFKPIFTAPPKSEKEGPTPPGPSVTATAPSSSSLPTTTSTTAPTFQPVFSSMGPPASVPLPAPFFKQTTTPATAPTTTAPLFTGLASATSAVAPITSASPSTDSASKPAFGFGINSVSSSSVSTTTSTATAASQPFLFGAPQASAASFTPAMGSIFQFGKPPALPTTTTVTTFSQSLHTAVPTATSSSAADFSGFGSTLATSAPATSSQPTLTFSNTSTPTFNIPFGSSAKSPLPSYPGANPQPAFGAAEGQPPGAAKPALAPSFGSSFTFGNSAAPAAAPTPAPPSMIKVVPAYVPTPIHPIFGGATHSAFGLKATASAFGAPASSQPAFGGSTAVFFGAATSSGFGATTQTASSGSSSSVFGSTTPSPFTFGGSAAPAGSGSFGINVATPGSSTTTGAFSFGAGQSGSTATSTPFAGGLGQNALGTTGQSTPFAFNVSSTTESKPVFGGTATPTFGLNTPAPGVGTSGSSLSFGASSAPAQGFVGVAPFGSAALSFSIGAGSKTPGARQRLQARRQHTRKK
Sequence of UniProt O96011 (O96011 whole entry, looked up, change not shown): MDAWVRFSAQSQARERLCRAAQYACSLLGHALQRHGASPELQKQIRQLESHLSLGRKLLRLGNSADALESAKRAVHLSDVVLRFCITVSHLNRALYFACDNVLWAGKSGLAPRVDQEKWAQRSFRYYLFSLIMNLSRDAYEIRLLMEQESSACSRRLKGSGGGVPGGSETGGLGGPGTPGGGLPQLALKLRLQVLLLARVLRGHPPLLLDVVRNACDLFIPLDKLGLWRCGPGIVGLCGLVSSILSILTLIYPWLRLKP
Sequence of UniProt O60256 (O60256 whole entry, looked up): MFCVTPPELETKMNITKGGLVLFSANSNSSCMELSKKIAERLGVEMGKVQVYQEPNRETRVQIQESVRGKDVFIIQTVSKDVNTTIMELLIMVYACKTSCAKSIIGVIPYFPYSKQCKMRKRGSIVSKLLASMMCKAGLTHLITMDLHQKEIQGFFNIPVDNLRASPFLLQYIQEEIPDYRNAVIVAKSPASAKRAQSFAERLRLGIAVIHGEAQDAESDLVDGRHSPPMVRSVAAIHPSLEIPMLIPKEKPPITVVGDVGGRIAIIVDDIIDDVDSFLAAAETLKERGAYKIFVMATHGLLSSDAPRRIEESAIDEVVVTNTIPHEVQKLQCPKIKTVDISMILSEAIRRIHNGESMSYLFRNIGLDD

Target	log2 fold change (IRAK-1-4 Inhibitor I)	log2 fold change (ibrutinib)	log2 fold change [1]	log2 fold change (ralimetinib)	log2 fold change [2]	log2 fold change [3]	log2 fold change [4]	log2 fold change (pinometostat)	log2 fold change [5]	log2 fold change [6]
RAB11FIP1 (UniProt Q6WKZ4)	0.014	-0.009	-0.067	0.023	-0.016	-0.118	-0.004	0.059	-0.021	0.041
PLCB3 (UniProt Q01970)	-0.013	-0.026	-0.017	0.014	-0.064	-0.138	-0.003	0.01	-0.022	0.004
PUF60 (UniProt Q9UHX1)	-0.11	-0.018	-0.352 (active)	0.049	-0.016	-0.235 (active)	-0.003	-0.016	0.001	0.016
PCYT1A (UniProt P49585)	0.081	-0.032	-0.007	-0.072	-0.019	-0.163	0.084	-0.005	0.116	-0.137
PRKCA (UniProt P17252)	0.012	-0.02	-0.595 (active)	-0.039	-0.02	-0.035	0.104	-0.015	0.011	0.064
PSMD12 (UniProt O00232)	-0.055	-0.022	0.03	0.004	-0.01	0	-0.251 (active)	0.03	0.007	0.015
PDE12 (UniProt Q6L8Q7)	0.118	0.015	0.085	-0.036	-0.006	-0.032	0.03	-0.031	0.01	0.033
PHKG2 (UniProt P15735)	-0.034	-0.008	0.39 (active)	0.031	-0.121	-0.041	0.017	0.054	-0.041	0.115
PIP4K2B (UniProt P78356)	0.254	0.01	0.856 (active)	0.005	-0.149	0.033	-0.034	-0.014	-0.11	0.065
PSMD6 (UniProt Q15008)	-0.037	-0.036	0.081	0.087	0.05	0.038	-0.221 (active)	0.047	0.028	0.012
PDCD6IP (UniProt Q8WUM4)	-0.156	-0.11	-0.039	0.046	-0.198	-0.327	0.019	0.084	0.015	0.044
PTPA (UniProt Q15257)	0.016	-0.027	-0.003	-0.02	-0.022	-0.01	-0.028	-0.044	0.016	-0.011
PKN2 (UniProt Q16513)	-0.017	-0.054	-0.797 (active)	0.085	-0.042	-0.051	0.085	0.141	-0.025	-0.016
POLD3 (UniProt Q15054)	-0.013	-0.01	-0.043	-0.001	-0.114	-0.357 (active)	-0.117	-0.016	-0.091	0.013
PRPSAP2 (UniProt O60256)	0.02	0.008	0.074	-0.013	0.003	0.035	-0.017	-0.003	0.033	0.063
PEX11B (UniProt O96011)	0.025	0.04	0.032	0.005	0.008	0.075	-0.058	-0.031	0.055	0.012
PSMC1 (UniProt P62191)	-0.053	-0.024	0.056	0.018	0.002	0.04	-0.212 (active)	0.032	0.031	-0.007
POLR2A (UniProt P24928)	-0.029	0.054	0.342 (active)	0.011	-0.065	0.19	0.005	-0.004	-0.046	0.033
PIP4K2A (UniProt P48426)	0.115	-0.03	0.749 (active)	-0.068	-0.108	0.074	0.018	-0.067	-0.118	-0.02
PPP1R35 (UniProt Q8TAP8)	-0.055	-0.057	-0.069	-0.007	-0.026	-0.049	0.036	-0.021	0.049	-0.049
PRKAR2A (UniProt P13861)	0.006	0.013	-0.696 (active)	0.047	-0.036	-0.002	-0.023	0.074	-0.06	0.058
PPP1R12A (UniProt O14974)	-0.013	-0.022	-0.666 (active)	0	0	-0.119	-0.014	-0.003	-0.514 (active)	-0.01
PARN (UniProt O95453)	0.002	-0.047	-0.092	-0.013	-0.02	-0.025	0.018	-0.018	0.01	0.033
PLD3 (UniProt Q8IV08)	0.022	-0.031	-0.042	-0.039	-0.022	-0.079	0.05	-0.005	0.003	-0.023
PNN (UniProt Q9H307)	0.051	-0.047	-0.134	0.032	0.004	-0.146	0.145	0.124	0.056	–
PRPF40A (UniProt O75400)	-0.093	-0.085	-0.149	0.095	-0.022	-0.411 (active)	0.043	-0.041	-0.034	0.13
PXK (UniProt Q7Z7A4)	0.032	0.042	-0.012	0.1	-0.023	-0.201	0.037	0.012	-0.024	0.057
PSPC1 (UniProt Q8WXF1)	-0.097	0.002	-0.201	-0.012	-0.024	-0.18	0.048	-0.02	-0.042	0.15
PURA (UniProt Q00577)	-0.151	0.096	0.169	0.064	0.276	0.129	0.079	0.087	-0.005	-0.792 (active)
POM121 (UniProt Q96HA1)	-0.022	0.005	-0.164	0.083	0.016	-0.241	0.178	0.065	-0.042	-0.057
